Experimental data from PubChem BioAssay.
A number with no mark means an inactive call. Where a call stands in place of a potency, no number is given. For some of these results: Potency and affinity values are given separately. Activity calls are given as the source filed them. Unless noted, no rule for the calls is given here.

What was measured:
[1] = antimalarial activity against Dd2 strain (AID 2302;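 active = growth inhibition above 50% at the single 2 µM test dose, taken to imply half-maximal potency below 2 µM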); conditions: P. falciparum Dd2 in RBCs, LDH growth readout, 72 h; at 2 µM; active compounds read high
[2] = human hepatoma cell viability loss – ATP luminescence, cytotoxicity control for P. falciparum antimalarial project, primary screen (AID 2303;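 active = inhibition above 50%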); conditions: HepG2 viability, 24-48 h, at 10 µM, active compounds read high
[3] = biological target: L-lactate dehydrogenase (Plasmodium falciparum (isolate CDC / Honduras)) (UniProt Q27743); test: PfLDH activity inhibition – cell lysate, 3D7 strain, counter-screen for P. falciparum growth inhibition project (AID 2304); conditions: P. falciparum 3D7 crude extract, LDH APAD/NBT absorbance; at 2 µM; active compounds read high
Sequence of L-lactate dehydrogenase (Plasmodium falciparum (isolate CDC / Honduras)) (Q27743 whole entry, looked up): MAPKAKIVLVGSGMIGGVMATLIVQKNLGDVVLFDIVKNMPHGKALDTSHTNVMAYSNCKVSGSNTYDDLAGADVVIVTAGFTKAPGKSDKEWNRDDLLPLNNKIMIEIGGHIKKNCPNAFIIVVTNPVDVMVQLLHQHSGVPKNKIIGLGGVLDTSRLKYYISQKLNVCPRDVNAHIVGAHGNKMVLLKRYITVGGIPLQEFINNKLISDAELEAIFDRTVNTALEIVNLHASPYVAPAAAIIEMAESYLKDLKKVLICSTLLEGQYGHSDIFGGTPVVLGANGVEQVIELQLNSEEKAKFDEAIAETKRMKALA

[4] = inhibition of 3D7 malaria parasite growth – strain 3D7 (AID 2306); conditions: P. falciparum 3D7 erythrocytic growth, LDH absorbance, 72 h; at 2 µM; active compounds read high
[5] = biological target: Calcium-dependent protein kinase 1 (Plasmodium falciparum (isolate 3D7)) (UniProt P62344); test: PfCDPK1 kinase inhibitors, biochemical, TCAMS library (AID 1159585; cut-off not given, nearly all actives have IC50 up to about 0.98 µM;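 also: inhibitors leave more ATP so luminescence rises with inhibition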); conditions: recombinant PfCDPK1, Kinase-Glo ATP depletion luminescence
Sequence of Calcium-dependent protein kinase 1 (Plasmodium falciparum (isolate 3D7)) (P62344 whole entry, looked up): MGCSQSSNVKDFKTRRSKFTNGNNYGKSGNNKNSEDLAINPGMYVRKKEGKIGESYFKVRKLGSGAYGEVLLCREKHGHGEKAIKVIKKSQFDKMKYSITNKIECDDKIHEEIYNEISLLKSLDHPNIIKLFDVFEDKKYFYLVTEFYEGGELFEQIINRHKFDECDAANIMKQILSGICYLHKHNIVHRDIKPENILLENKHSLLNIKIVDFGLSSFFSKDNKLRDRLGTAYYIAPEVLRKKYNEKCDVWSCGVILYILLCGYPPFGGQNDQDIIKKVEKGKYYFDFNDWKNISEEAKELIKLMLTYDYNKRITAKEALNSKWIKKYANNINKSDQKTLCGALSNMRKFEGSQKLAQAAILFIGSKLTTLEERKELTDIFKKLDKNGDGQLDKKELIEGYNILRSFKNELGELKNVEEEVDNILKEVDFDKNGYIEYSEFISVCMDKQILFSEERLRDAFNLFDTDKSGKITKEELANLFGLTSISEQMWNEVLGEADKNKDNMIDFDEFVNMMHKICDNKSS

[6] = biological target: Plasmodium falciparum protein kinase 6 (PK6, PF3D7_1337100) (UniProt Q8IDW1); test: PfPK6 kinase inhibitors, biochemical, TCAMS library (AID 1159586); conditions: recombinant PfPK6, Kinase-Glo ATP depletion luminescence
Sequence of Plasmodium falciparum protein kinase 6 (PK6, PF3D7_1337100) (Q8IDW1 1-305): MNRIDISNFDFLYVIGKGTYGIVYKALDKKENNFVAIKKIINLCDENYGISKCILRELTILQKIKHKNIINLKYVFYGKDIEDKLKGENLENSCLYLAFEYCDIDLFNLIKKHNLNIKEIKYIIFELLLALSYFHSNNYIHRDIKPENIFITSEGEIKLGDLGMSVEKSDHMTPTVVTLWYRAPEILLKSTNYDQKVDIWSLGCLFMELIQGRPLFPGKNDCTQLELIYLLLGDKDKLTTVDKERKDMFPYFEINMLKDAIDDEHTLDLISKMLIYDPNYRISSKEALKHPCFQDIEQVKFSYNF

[7] = biological target: Protein kinase 7 (PK7), Plasmodium falciparum 3D7 (PF3D7_0213400) (UniProt Q7YTF7); test: inhibition of Plasmodium PK7 catalytic activity – biochemical, TCAMS antimalarial set, Kinase-Glo luminescence (AID 1159587); conditions: recombinant PfPK7, Kinase-Glo ATP depletion luminescence
Sequence of Protein kinase 7 (PK7), Plasmodium falciparum 3D7 (PF3D7_0213400) (Q7YTF7 1-343): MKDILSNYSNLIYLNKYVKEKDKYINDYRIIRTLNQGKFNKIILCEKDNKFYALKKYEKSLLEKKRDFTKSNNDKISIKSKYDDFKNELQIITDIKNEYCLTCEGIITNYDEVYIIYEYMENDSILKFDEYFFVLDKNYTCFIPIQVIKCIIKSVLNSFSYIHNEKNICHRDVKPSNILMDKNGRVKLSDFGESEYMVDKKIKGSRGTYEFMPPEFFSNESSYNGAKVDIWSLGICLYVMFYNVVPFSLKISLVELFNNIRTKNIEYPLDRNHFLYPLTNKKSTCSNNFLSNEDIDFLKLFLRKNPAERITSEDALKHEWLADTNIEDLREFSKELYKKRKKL

[8] = biological target: Calcium-dependent protein kinase 4 (Plasmodium falciparum (isolate 3D7)) (UniProt Q8IBS5); test: PfCDPK4 kinase inhibitors, biochemical, TCAMS library (AID 1159588; cut-off not given, nearly all actives have IC50 up to about 0.91 µM); conditions: recombinant PfCDPK4, Kinase-Glo ATP depletion luminescence
Sequence of Calcium-dependent protein kinase 4 (Plasmodium falciparum (isolate 3D7)) (Q8IBS5 whole entry, looked up): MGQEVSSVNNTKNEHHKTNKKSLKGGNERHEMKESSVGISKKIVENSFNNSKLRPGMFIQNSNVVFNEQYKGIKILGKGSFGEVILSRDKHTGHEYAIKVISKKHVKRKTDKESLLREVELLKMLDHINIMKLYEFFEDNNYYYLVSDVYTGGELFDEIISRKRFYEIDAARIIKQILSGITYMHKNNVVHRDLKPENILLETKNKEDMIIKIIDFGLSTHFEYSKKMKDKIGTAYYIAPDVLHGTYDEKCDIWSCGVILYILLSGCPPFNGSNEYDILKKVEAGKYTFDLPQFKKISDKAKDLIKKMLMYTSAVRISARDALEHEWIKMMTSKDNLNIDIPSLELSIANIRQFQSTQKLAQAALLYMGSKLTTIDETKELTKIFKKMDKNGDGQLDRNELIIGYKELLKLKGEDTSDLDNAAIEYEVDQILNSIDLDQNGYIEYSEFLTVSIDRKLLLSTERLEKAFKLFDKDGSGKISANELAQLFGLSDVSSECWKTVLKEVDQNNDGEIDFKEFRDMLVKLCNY

| SMILES | growth inhibition [1] | inhibition [2] | inhibition [3] [%] | growth inhibition [4] | outcome [5] | outcome [6] | outcome [7] | outcome [8] |
| --- | --- | --- | --- | --- | --- | --- | --- | --- |
| COc1cccc(CN2CCC(N3CCc4cc(NC(=O)c5cc(C)on5)ccc43)C2)c1OC (stereo not drawn) | 92% (active) | 9% | 4 | 93% (active) | inactive | inactive | inactive | inactive |
| Cc1cc(N[C@@H](Cc2ccccc2)C(=O)NCCc2ccccc2)nc(NCCc2cccs2)n1 | 84% (active) | 12% | 4 | 99% (active) | inactive | inactive | inactive | inactive |
| Cn1cnc(CCNC(=O)c2ccc(-c3cccc(-c4nc5ccccc5[nH]4)c3)cc2)c1 | 14% | 1% | 2 | 93% (active) | inactive | inactive | inactive | inactive |
| CN1CCN(c2ccc(-c3cc(-c4ccncc4)c(-c4ccc(Cl)c(O)c4)o3)cc2)CC1 | 98% (active) | -13% | -4 | 101% (active) | inactive | inactive | inactive | inactive |
| COc1cccc(Nc2nc(C)cc(NC3CCCC3)n2)c1 | 79% (active) | 41% | 1 | 101% (active) | inactive | inactive | inactive | inactive |
| NCCCN(Cc1ccc(Cl)c(Cl)c1)C(=O)Nc1ccc(Cl)c(Cl)c1 | 41% | 100% (active) | -2 | 93% (active) | inactive | inactive | inactive | inactive |
| CC(C)(c1ccccc1)c1ccc(O)c(CN2CCOCC2)c1 | 88% (active) | -7% | 2 | 99% (active) | inactive | inactive | inactive | inactive |
| OCCN1CCN(Cc2ccc(-c3ccc(-c4nc5ccccc5[nH]4)cc3)cc2)CC1 | 58% (active) | 6% | -1 | 100% (active) | inactive | inactive | inactive | inactive |
| Oc1ccc2ccccc2c1CNCCC1CCCCC1 | 99% (active) | 16% | 5 | 99% (active) | inactive | inactive | inactive | inactive |
| COc1cccc(C(=O)Nc2nc3c(s2)CCN(Cc2ccccc2N2CCNCC2)CC3)c1 | 11% | 7% | -6 | 89% (active) | inactive | inactive | inactive | inactive |
| CCOc1cc(Cc2cnc(N)nc2N)cc(OC)c1OC | 0% | -3% | -1 | 90% (active) | inactive | inactive | inactive | inactive |
| COC(=O)c1cccc(NC(=O)NC2CCN(c3ccnc(Nc4ccc(OC)cc4)n3)C2)c1 (stereo not drawn) | 65% (active) | 1% | -3 | 99% (active) | inactive | inactive | inactive | inactive |
| O=C(Nc1ccccc1F)N(CCCn1ccnc1)Cc1csc(-c2ccc(CNCc3ccccc3)cc2)n1 | 26% | 24% | 2 | 93% (active) | inactive | inactive | inactive | inactive |
| Cc1ccc(NC(=O)c2ccc(CN3CCCN(CC4CCCCC4)CC3)cc2)cc1C | 32% | 38% | 3 | 86% (active) | inactive | inactive | inactive | inactive |
| CC(C)CNCc1cccc(-c2ccc(CN(C(=O)NCCc3ccccc3)C3CCN(Cc4ccccc4)CC3)cc2)c1 | 47% | 99% (active) | 5 | 98% (active) | inactive | inactive | inactive | inactive |
| CCOCCCNc1nc2cc(OC)c(OC)cc2c2nc(-c3ccccc3)nn12 | 98% (active) | 10% | -3 | 96% (active) | inactive | inactive | inactive | inactive |
| CNCc1cccc(-c2ccc3ccnc(N)c3c2)c1 | 98% (active) | 20% | 3 | 101% (active) | inactive | inactive | inactive | inactive |
| C=CCn1c(=N)c(C(=O)NCc2ccc(F)cc2)cc2c(=O)n3cccc(C)c3nc21 | 11% | 16% | -2 | 92% (active) | inactive | inactive | inactive | inactive |
| CCOC(=O)CCc1cc(F)c(F)c(OC[C@H](O)CNC(C)(C)C(O)c2ccc3ccccc3c2)c1 (stereo partly drawn) | 92% (active) | 12% | -4 | 99% (active) | inactive | inactive | inactive | inactive |
| COc1ccc(NC(=O)C2c3ccccc3C(=O)N(C3CCCC3)C2c2cccs2)cc1OC (stereo not drawn) | 96% (active) | -5% | -2 | 90% (active) | inactive | inactive | inactive | inactive |
| CCOCCCNc1ncc(-c2ccsc2)c(-c2nc(C)cs2)n1 | 83% (active) | 0% | 1 | 89% (active) | inactive | inactive | inactive | inactive |

| SMILES | growth inhibition [1] | inhibition [2] | inhibition [3] [%] | growth inhibition [4] | outcome [5] | outcome [6] | outcome [7] | outcome [8] |
| --- | --- | --- | --- | --- | --- | --- | --- | --- |
| CCCN1CCN(CCCNC(=O)c2cc3c(Cl)nc4ccc(C)cc4c3s2)CC1 | 27% | 18% | 0 | 97% (active) | inactive | inactive | inactive | inactive |
| Cc1ccc(O)cc1C[C@@H]1C(=O)CC[C@@]2(C)[C@H]1CC[C@]2(C)O | -6% | 4% | 1 | 96% (active) | inactive | inactive | inactive | inactive |
| CN1CCN(c2cc3c(Nc4ccc5c(cnn5Cc5ccccc5)c4)ncnc3cn2)CC1 | 35% | 9% | 5 | 88% (active) | inactive | inactive | inactive | inactive |
| O=C(Nc1nc(-c2ccccn2)cs1)c1ccccc1COc1ccccc1 | 42% | 34% | -2 | 83% (active) | inactive | inactive | inactive | inactive |
| CN(/N=C/c1ccc(Cl)cc1)c1nc(NCCc2ccc(O)cc2)nc(N2CCNCC2)n1 | 97% (active) | 10% | 4 | 101% (active) | inactive | inactive | inactive | inactive |
| CSCCC(C(=O)O)N1C(=O)c2ccccc2C1=O (stereo not drawn) | -3% | -4% | -1 | 91% (active) | inactive | inactive | inactive | inactive |
| Cc1cccc2[nH]c(-c3cccc(-c4ccc(CNCCNC(=O)c5ccnn5C)cc4)c3)nc12 | 100% (active) | 21% | -2 | 102% (active) | inactive | inactive | inactive | inactive |
| O=C(Nc1ccc(-c2ccccc2)cc1)Nc1ccc2c(c1)CCNCC2 | 48% | 41% | -2 | 97% (active) | inactive | inactive | inactive | inactive |
| COc1ccc(CC(=O)NC2CCN(c3ccnc4cc(Cl)ccc34)C2)cc1 (stereo not drawn) | 88% (active) | -1% | -8 | 101% (active) | inactive | inactive | inactive | inactive |
| CCn1c2ccccc2c2cc(C=NNc3cc(C)nc4ccccc34)ccc21 | 97% (active) | 19% | -2 | 102% (active) | inactive | inactive | inactive | inactive |
| CC(C)c1cn2c3c(cc(C(=O)N[C@@H](Cc4ccccc4)[C@H](O)CNC4CCOCC4)cc13)N(C)S(=O)(=O)CC2 | 99% (active) | 9% | -6 | 98% (active) | inactive | inactive | inactive | inactive |
| COc1ccc(CC(C)CON2C(N)=NC(N)=NC2(C)C)cc1 (stereo not drawn) | 96% (active) | 59% (active) | -9 | 94% (active) | inactive | inactive | inactive | inactive |
| CCOC(=O)C(=O)N1c2ccc(OCC)cc2-c2c(ssc2=S)C1(C)C | 100% (active) | 5% | -4 | 99% (active) | inactive | inactive | inactive | inactive |
| O=C(CNCC1CCCCC1)Nc1cc(C(F)(F)F)ccc1Cl | 67% (active) | 1% | 2 | 86% (active) | inactive | inactive | inactive | inactive |
| Clc1cccc(C=NNc2ccnc3ccccc23)c1 | 44% | 5% | 4 | 102% (active) | inactive | inactive | inactive | inactive |
| Brc1ccc(Nc2nc3ccccc3nc2Nc2ccc(Br)cc2)cc1 | 100% (active) | 18% | -2 | 101% (active) | inactive | inactive | inactive | inactive |
| OC1(C(F)(F)F)CC(c2ccccc2)=NN1c1nncc(-c2ccccc2)n1 (stereo not drawn) | 3% | -3% | -5 | 99% (active) | inactive | inactive | inactive | inactive |
| COc1ccccc1C(=O)Nc1ccc(Nc2nc(C)cc(N3CCOCC3)n2)cc1 | 22% | 28% | -3 | 98% (active) | inactive | inactive | inactive | inactive |
| CCC1CCc2cc(N)cc(-c3nc4c(c(C)nn4CC)c(=O)[nH]3)c2O1 (stereo not drawn) | 42% | -3% | -4 | 86% (active) | inactive | inactive | inactive | inactive |
| O=C(/C=C/c1ccc(Cl)c(Cl)c1)NCCCCCCN1CCN(C(=O)Nc2cc(Cl)nc(Cl)c2)CC1 | 0% | 15% | -2 | 102% (active) | inactive | inactive | inactive | inactive |
